Among the data in PubChem BioAssay AID504441 (Broad Institute, 2011) are inhibition values, retold here.

Among all 310,000 compounds or so, about 1,300 (0.42%) were called active. No stated cut-off is given here; in the data, active means inhibition above about 50%; inactive means the rest. The list comes from a sample in which actives are over-represented; it also holds similar structures and randomly drawn compounds.

The experiment has as its target Dual specificity tyrosine-phosphorylation-regulated kinase 1A (Rattus norvegicus) (UniProt Q63470). Briefly: rat Dyrk1A kinase inhibitors, primary screen, biochemical, single point, plate reader (AID 504441).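 Further: plate controls were vehicle with enzyme for no effect and no enzyme for full effect.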 As to conditions: ADP-Glo luminescence, NFATc1 peptide, at 12.5 µM, stronger effect = higher value. Background: In ADP-Glo the light output rises with the ADP produced.
Take `COc1ccc(S(=O)(=O)N(C)C[C@@H]2Oc3ccc(NS(=O)(=O)c4cn(C)cn4)cc3C(=O)N([C@@H](C)CO)C[C@@H]2C)cc1`: the inhibition was 0.973% (inactive). Regarding `CN(C(=O)c1cccc(NC(=O)Cc2ccc(NC(=O)C3CCCN(C(=O)C4CCCC4)C3)cc2)c1)C1CCC1` (configuration not stated), the inhibition is 2.93% (inactive). Under `C[n+]1cccc(C(=O)O)c1` stands 0.48% (inactive); under `COc1ccc(/C=C2/CCCc3ccccc3C2=O)cc1`, 11.6% (inactive); under `CCc1n[nH]c(=S)n1/N=C/c1c[nH]c2ccc(Br)cc12`, 50.2% (active). For the compound `COc1cc(/C=C/c2ccc(/C=C/c3cc(OC)c(OC)c(OC)c3)cc2)cc(OC)c1OC`, the inhibition was -1.84% (inactive).

Take `O=C1NCC(Nc2ccccc2)C(=O)N1` (configuration not stated): the inhibition was -0.332% (inactive). Under `C[C@@H]1O[C@@H](OC[C@H]2O[C@@H](Oc3c(-c4ccc(O)cc4)oc4cc(O)cc(O)c4c3=O)[C@H](O)[C@@H](O)[C@@H]2O)[C@H](O)[C@H](O)[C@H]1O` stands 66.5% (active). With `CC(C)Sc1nc(N)nc2c1ncn2C1OC(CO)C(O)C1O` (configuration not stated) the figure was -4.63% (inactive); with `Cc1ccnc(NS(=O)(=O)c2ccc(NC(=O)c3oc4ccc(F)cc4c3C)cc2)n1`, 1.02% (inactive); with `N=C1C(c2nc3ccccc3s2)=C(O)CN1NC(=O)c1ccc([N+](=O)[O-])cc1`, 46.9% (inactive). Turning to `CCc1ccc(/C=C2\SC(N3CCOCC3)=NC2=O)cc1`, the inhibition was 2.74% (inactive). With `O=C(Nc1ccc2ccccc2c1[N+](=O)[O-])c1ccccc1`, the inhibition was 3.22% (inactive). In the case of `COc1cccc2c(O)cc(=O)n(C)c12`, the inhibition was 26.6% (inactive). Under `C=C(C)Cn1c(N2CCCC2)nc2c1c(=O)[nH]c(=O)n2C` stands -3.28% (inactive); under `COc1ccc(C(=O)N(C)Cc2ccc(OC)c(OC)c2OC)cc1S(=O)(=O)N1CCOCC1`, -3.97% (inactive); under `Oc1ccccc1/C=N/n1c(-c2cccs2)n[nH]c1=S`, -4.73% (inactive). `O=C(O)c1cc(Cl)c(Cl)cc1C(=O)Nc1cccc2ncccc12`: the inhibition is 31.9% (inactive). As for `CN1CCN(/N=C/c2ccc(-c3ccc([N+](=O)[O-])cc3)o2)CC1`, the inhibition is 4.45% (inactive). With `O=C(COC(=O)c1ccc(F)cc1)Nc1ccc2c(c1)OCO2`, the inhibition is -0.789% (inactive).

On to `Nc1nc(SCc2ccc([N+](=O)[O-])cc2)c2ncn(C3OC(CO)C(O)C3O)c2n1` (configuration not stated), for which the inhibition is 56.9% (active). With `CC(NC(=O)c1ccccc1)C(=O)OCC(=O)Nc1cccc(S(=O)(=O)N2CCCC2)c1` (configuration not stated) the figure was 1.68% (inactive); with `CC(=O)C1C(c2cccc(Oc3ccccc3)c2)NC(=O)NC1(O)C(F)(F)F` (configuration not stated), -5.37% (inactive); with `NC(=O)c1ncn([C@@H]2O[C@H](CN=C3NS(=O)(=O)c4ccccc43)[C@@H](O)[C@H]2O)n1`, 3.02% (inactive). As to `O=C1/C(=C/c2ccc3c(c2)OCO3)Oc2cc(OCC(=O)N3CC(O)C[C@H]3C(=O)O)ccc21` (some centres not stated), the inhibition is 70.2% (active). Consider `CCc1cc2c(N3CCN(c4nnc(CC)s4)CC3)ncnc2s1`, for which the inhibition was 25.4% (inactive). As to `NC(=O)C1(Nc2ccccc2Cl)CCCC1`, the inhibition was -0.756% (inactive). Take `Nc1nonc1-n1nnc(C(=O)N/N=C\c2ccncc2)c1CN1CCCCC1`: the inhibition was 77.4% (active).

On to `COc1ccc(Nc2ccc3ccccc3c2)cc1`, for which the inhibition was -0.0929% (inactive). For the compound `CC(=O)OCC1(O)CC23CCC4c5ccoc5CCC4(C)C2CCC1C3` (configuration not stated), the inhibition is 7.82% (inactive). On to `CCOCCCNC(=O)C(NC(=O)c1ccccc1O)c1ccccc1` (configuration not stated), for which the inhibition was 2.95% (inactive). For `O=C(NN=Cc1ccccc1O)NN=Cc1ccccc1O`, the inhibition is 6.12% (inactive). With `CC(=O)Nc1cccc(Nc2nc(-c3cccs3)nc3ccccc23)c1`, the inhibition was 26.8% (inactive). In the case of `NN=C(NN=Cc1ccccc1)c1ccccc1`, the inhibition is -4.79% (inactive). For `CCc1cc2c(NC3CCCC3)ncnc2s1`, the inhibition is 53.2% (active).

Turning to `O=C(OC12CC3CC(CC(C3)C1)C2)c1ccc(NCc2cc(O)ccc2O)cc1`, the inhibition is 1.7% (inactive).

Take `CCN1CCC(O)(/C=C/c2ccc(C)cc2)C(C(=O)/C=C/c2ccc(C)cc2)C1` (configuration not stated): the inhibition was -5.12% (inactive). On to `O=C1c2ccccc2C(=O)C1C(=O)C1CC1`, for which the inhibition was -4.93% (inactive). Under `COc1ccc(CNCCCn2cnc3c(OCc4ccccc4)ncnc32)cc1` stands 6.66% (inactive). For `CC(C)OC(=O)c1ccc(NCc2cc(O)ccc2O)cc1Cl`, the inhibition is 0.287% (inactive).

Consider `Nc1nonc1-n1nnc(C(=O)N/N=C/c2ccccc2O)c1CN1CCCC1`, for which the inhibition was 14.8% (inactive).

In the case of `CCOCCCNC(=O)C(NC(=O)c1ccc(=O)[nH]c1)c1ccc(Cl)cc1` (configuration not stated), the inhibition is 62.1% (active). Turning to `O=C1/C(=C\c2ccc(O)cc2)CCC1CNc1ccc(Cl)cc1` (configuration not stated), the inhibition was 2.38% (inactive). Regarding `CC(C)c1ccc(/C=C/C(=O)NNC(=O)c2cccnc2)cc1`, the inhibition was 11.1% (inactive).

With `CCN1C(=NCCc2cccnc2)N[C@@H](c2ccccc2)[C@H](C(=O)OC)[C@H]1C`, the inhibition is -12.5% (inactive).

As to `COc1ccc2nc(N3C(=O)C(O)=C(C(=O)c4ccco4)C3c3ccco3)sc2c1` (configuration not stated), the inhibition is 7.88% (inactive). For the compound `COc1cccc(C(=O)NNC(=O)/C=C/c2ccccc2)c1`, the inhibition is 59.9% (active). As for `O=C(Nc1ccccc1)Oc1cccc2cccnc12`, the inhibition is 7.72% (inactive). On to `O=C(CC(O)(C(F)(F)F)C(F)(F)F)Nc1ccc(Cl)c(Cl)c1`, for which the inhibition was 53.9% (active). On to `COc1ccc(CNCCCNCc2ccc(OC)c(OC)c2)cc1OC`, for which the inhibition was -3.55% (inactive). Regarding `NC(=O)C1CCN(C(=O)c2cc(S(=O)(=O)N3CCN(c4ccccc4)CC3)ccc2Cl)CC1`, the inhibition was 8.45% (inactive).

Turning to `COc1ccc(Oc2cn[nH]c2-c2ccc(OC)cc2O)cc1`, the inhibition is 11.8% (inactive). For `CCn1c(-c2cccnc2Cl)nc2cc(C)c(C)cc21`, the inhibition was 2.9% (inactive). For the compound `Cc1nc(Nc2ccccc2C)c2cnn(C)c2n1`, the inhibition is -5.25% (inactive). With `O=C(NC1=CC(=O)c2ccccc2C1=O)c1ccccc1` the figure was -0.529% (inactive); with `Cc1ccc(-n2c(C)cc(/C=N/Nc3ccc([N+](=O)[O-])cn3)c2C)c(C)c1`, -4.85% (inactive); with `CCOC(=O)Cn1c(-c2cccnc2Cl)nc2ccccc21`, 80.1% (active). With `O=C(O)C(CCc1ccccn1)c1ccccc1` (configuration not stated), the inhibition is 3.61% (inactive).

Turning to `COc1ccc(S(=O)(=O)N(C)C[C@H]2Oc3ccc(NS(=O)(=O)c4cccs4)cc3CC(=O)N([C@H](C)CO)C[C@H]2C)cc1`, the inhibition was 55.4% (active). For the compound `CC(=O)Nc1cccc(-c2csc(Nc3cccc(C)n3)n2)c1`, the inhibition was 9.85% (inactive). Under `CCOC(=O)COc1cc(OCC(=O)OCC)c2c(=O)cc(-c3ccccc3)oc2c1` stands 0.414% (inactive).

As for `COc1ccc(-c2cc(=O)c3c(O)cc(O[C@@H]4O[C@H](CO[C@@H]5O[C@@H](C)[C@H](O)[C@@H](O)[C@H]5O)[C@@H](O)[C@H](O)[C@H]4O)cc3o2)cc1O`, the inhibition is -6.42% (inactive).

The term inhibition denotes the drop in the measured response relative to a control, in per cent.
